EBV LMP1 NFkB: reduces LMP1-driven NF-kappaB luciferase signal; LMP1-induced NF-kappaB luciferase reporter cells, luminescence; inhibition, % at 12.5 µM; actives 0.69% (n = 350,000); in the data active = inhibition above about 41%; inconclusive = no clear call, values can overlap the other calls;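 also: 0% = neutral control wells and 100% = reference inhibitor control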
TRPM1 prom inh: reduces MITF-dependent TRPM1 promoter luciferase signal. actives 0.83% (n = 330,000). inhibition, % at 12.5 µM. SK-MEL-5 TRPM1 promoter luciferase, 24 h;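 active = mean inhibition across replicates of 60% or more, whatever share of single replicates reaches that level; inconclusive = some that reach 60%, reason not given; inactive = mean inhibition across replicates below 60%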
KKLEB tox: CF airway cell cytotoxicity counter-screen. KKLEB CF airway cells viability, ATPlite luminescence, overnight; hits give low values; cells stimulated with P. aeruginosa culture filtrate. activity change (cytotoxicity), % at 5 µM. actives 0.36% (n = 360,000);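 active = corrected activity change at or below -50% at 5 µM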
Shn3 inh set2: Schnurri-3 reporter inhibition in Clone20 osteoblasts | actives 0.52% (n = 360,000) | inhibition, % at 12.5 µM | Clone20 osteoblast Shn3 3'UTR firefly luciferase, 24 h;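 active = mean inhibition of at least 75% with every replicate also reaching 75%; inconclusive = mean inhibition at least 75% but some replicate below; inactive = mean inhibition below 75%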;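 also: 0% = median of neutral control wells and 100% = pilot-screen positive control compound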
CF NFkB inh: blocks PAF-induced NF-kB reporter in cystic fibrosis cells. KKLEB NF-kB-GFP reporter, GFP fluorescence overnight. inhibition, % at 5 µM. actives 0.86% (n = 360,000). AID 588850;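 active = at least 50% inhibition at 5 µM, scaled per plate between neutral and stimulator controls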;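 also: PAF is a Pseudomonas aeruginosa culture filtrate used as stimulus; plate controls were PAF-stimulated DMSO wells for no effect and unstimulated DMSO wells for full effect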
Peg3 prom inh: Peg3 promoter activity inhibition. HeLa PEG-Prom luciferase reporter, luminescence, overnight. inhibition, % at 20 µM. actives 1.7% (n = 360,000);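 active = inhibition of at least 50% at 20 µM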
CF NFkB inh conf: CF NF-kB inhibition confirmation, single concentration. shares compounds with CF NFkB inh. KKLEB CF airway cells, PAF-induced NF-kB-GFP fluorescence, overnight. inhibition, % at 5 µM. AID 602472. actives 64% (n = 1,300); in the data active = inhibition above about 40%;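 also: stimulus PAF is a Pseudomonas aeruginosa filtrate and not platelet activating factor; plate controls were DMSO wells with stimulus for no effect and unstimulated DMSO wells for full effect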
An asterisk follows results filed as active; ? = inconclusive; nt = no result shown. In the library only some 2.9% were active in any assay of this set; here they are far more common.

SMILES	EBV LMP1 NFkB	TRPM1 prom inh	KKLEB tox	Shn3 inh set2	CF NFkB inh	Peg3 prom inh	CF NFkB inh conf
COc1ccc2c(C)nc(Nc3nc(-c4ccccc4)cc(=O)[nH]3)nc2c1	-143	70*	3	-97	64*	108*	-59
CCOC(=O)/C=c1/s/c(=C\c2c(OC)ccc3ccccc23)c(=O)n1CC(=O)NCC1CCCO1 (centres undefined)	5	26	-33	14	54*	11	65*
Cn1nnnc1Sc1ncnc2scc(-c3cccc(F)c3)c12	24	78*	-17	68	66*	102*	29
CCOC(=O)C1(C)CCCN(C(=O)c2cc(OC)c(OC)c(OC)c2)C1 (centres undefined)	nt	nt	1	-3	-2	0	nt
CCCCc1ccc(NC(=S)Nc2ccc(Nc3ccc(OC)cc3)cc2)cc1	4	0	-19	20	52*	7	0
O=C(NCC(=O)N1CCN(C(=O)c2ccccc2)CC1)c1ccc(Cl)cc1Cl	3	nt	9	4	0	4	nt
COc1ccc(OC)c(/C=C/C(=O)N2C(=O)c3cccc(N)c3C2=O)c1	-32	55	-40	92*	60*	64*	37
CCCCOc1cc(NCc2ccccc2)c2ncn(C(C)C)c2c1	-38	4	-8	-3	60*	10	22
CCC(=O)OC1(C(C)=O)CCC2C3CCC4=CC(=O)CCC4(C)C3CCC21C (centres undefined)	12	12	-5	18	51*	-5	-89
CC(C)C[C@H](NC(=O)c1nc[nH]c1C(=O)N[C@@H](CCCCNC(=O)OC(C)(C)C)C(=O)OC(C)(C)C)C(=O)OC(C)(C)C	-1	17	4	2	-15	15	nt
CCN(CC)CC(=O)Nc1ccc(-c2nc3cc(NC(=O)CN(CC)CC)ccc3o2)cc1	-49	-17	7	0	-7	47	nt
CCCCCCc1cc2cc(S(=O)(=O)c3ccc(F)cc3)c(=O)oc2cc1O	-7	-10	-36	3	51*	43	78*
CC(=O)N1CC(=O)N=C1SCC(=O)Nc1nc(C)c(-c2ccccc2)s1	-9	-7	20	-6	51*	-47	60*
CCc1ccc(C(O)c2ncc(-c3ccc(Cl)cc3)[nH]2)cc1 (centres undefined)	nt	nt	-3	10	-10	-18	nt
CCCCN(CCCNC(=S)NCCCc1cnc[nH]1)c1ccc(Br)cn1	nt	nt	-7	8	14	42	nt
CNc1cc(-c2ccc(O)cc2C)ncn1	nt	nt	-5	-18	4	-13	nt
Cc1ccccc1NC(=S)NC(NC(=O)COc1ccccc1)C(Cl)(Cl)Cl (centres undefined)	3	10	4	7	14	16	nt
Cc1cccc(N(Cc2ccccc2)C(=O)CN2C(=O)NC3(CCCC3)C2=O)c1	-6	12	-1	10	19	2	nt
Cc1ccc(N(CC(O)Cn2c3ccccc3c3ccccc32)S(C)(=O)=O)cc1 (centres undefined)	-8	12	-10	-20	15	12	nt
COc1ccc(-c2cn[nH]c2-c2ccc(OCc3ccccc3)cc2O)cc1	20	-3	-14	13	70*	17	89*
COc1ccc(OC)c(-c2nnc3n2N=C(c2ccc(OC)c(OC4CCOC4)c2)CS3)c1 (centres undefined)	26	71*	-10	12	54*	2	65*
CCOC(=O)c1c(C)c2c(=O)[nH]cnc2n1-c1ccccc1	27	-9	-5	3	56*	-17	66*
OCC[C@H]1NCc2cc(CO)cc(-c3ccccc3)c21	-6	-6	-3	9	-27	6	nt
CC(C)Oc1cccc(NC(=O)C2(C)CCCN2C(=O)C(C)C)c1 (centres undefined)	nt	nt	5	11	13	-3	nt
O=C(Nc1ccc(Cl)cc1)c1nc[nH]c1C(=O)NCCCCNC(=O)c1[nH]cnc1C(=O)Nc1ccc(Cl)cc1	-1	18	-13	11	79*	80*	102*
SMILES	EBV LMP1 NFkB	TRPM1 prom inh	KKLEB tox	Shn3 inh set2	CF NFkB inh	Peg3 prom inh	CF NFkB inh conf
O=C(c1ccc(S(=O)(=O)c2ccc(F)cc2)c([N+](=O)[O-])c1)N1CCCCCC1	19	48	-21	92*	54*	18	39
Cc1cccc(/C=C(\c2nc3ccccc3[nH]2)S(=O)(=O)c2ccccc2)c1	10	86*	-25	93*	55*	112*	-179
COc1ccc(C(=O)Nc2cccc(NC(=O)c3ccc(OC)c(OC)c3)n2)cc1OC	19	-21	0	42	84*	14	62*
c1ccc(CCCCN2C(Nc3ccccc3)=NC[C@@H]2Cc2ccccc2)cc1	1	-21	-10	4	0	16	nt
CCCCCCc1cc2cc(C(=O)Nc3ccccc3OC)c(=O)oc2cc1O	12	3	-42	-2	54*	3	55*
CCN(CC)c1ccc(CNc2nc3ccccc3n2CCN2CCCCC2)cc1	1	-1	-45	92*	55*	44	37
COc1c(/C=N/Nc2ccc([N+](=O)[O-])cc2[N+](=O)[O-])c(C)nn1-c1ccccc1	5	21	-38	-12	60*	16	41*
O=c1c2ccccc2nnn1CSc1ncnc2ccccc12	20	9	-36	-34	66*	16	41*
Cc1cc(Br)cn2c(Cc3ccsc3)c(-c3ccco3)nc12	nt	nt	-18	-14	60*	7	-3
COc1cc(/C=C/C(=O)N2C(=O)c3cccc(N)c3C2=O)cc(OC)c1OC	-30	21	-5	-19	64*	65*	-5
COc1ccc(C(=O)Nc2cccc3cccnc23)cc1OC	-1	-53	4	-17	-31	-90	nt
CCCC1O[C@@H]2C[C@H]3[C@@H]4CCC5=CC(=O)C=C[C@]5(C)[C@H]4[C@@H](O)C[C@]3(C)[C@]2(C(=O)CO)O1 (some centres undefined)	5	-20	22	7	90*	4	23
CC(=O)O[C@H]1[C@@H](O)[C@H](O)[C@H](Oc2c(O)c(C)c3c4c2[C@@H](C)CC[C@@H]4[C@@H](C)C[C@@H]3C=C(C)C)O[C@H]1C	nt	nt	-3	7	2	18	nt
O=C(c1ccc(CS(=O)c2ccccc2Cl)o1)N1CCN(C2CCCCC2)CC1 (centres undefined)	-27	nt	4	1	-54	11	nt
CCOc1ccc(C(C(=O)NC2CCCC2)N(C(=O)c2snc(C(N)=O)c2N)c2cccc(O)c2)cc1 (centres undefined)	0	0	-11	6	75*	53*	70*
CC(C)NC(=O)c1cnc(N2CCN(c3ccccn3)CC2)c2ccccc12	8	1	17	8	-11	21	nt
COc1ccc(-c2cn[nH]c2-c2ccc(OC)cc2O)cc1	32	6	-5	21	72*	28	80*
CCN(C(=O)COC(=O)CCC(=O)c1cccs1)c1ccccc1	3	1	-1	3	14	2	nt
CC(=O)Nc1ccc(/C=C(\C#N)C(=O)NC2CCCCC2C)cc1 (centres undefined)	-8	-8	-20	-2	-4	9	nt
O=S1(=O)C[C@H](N2CCCC2)[C@@H](COCc2ccccc2)N1	nt	nt	0	-6	-14	10	nt

Assay outcomes as filed in PubChem BioAssay.
